This note sets out measurements from PubChem BioAssay (NCATS).

A short description of assay [1]: Quantitative High-Throughput drug screen in 47 multiple myeloma cell lines against the NCATS MIPE library collection: KMS26_JCRB cell viability assay (AID 1918975). Note: nearly all actives have a fitted effect of over 45% in size. A digest of the protocol: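 Viability readout: CellTiter-Glo luminescence following 5 min room-temperature incubation with reagent. Prior exposure: 48 h, 37C, humidified 5% CO2, 500 cells per well.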

Assay [2] in a line: Quantitative High-Throughput drug screen in 47 multiple myeloma cell lines against the NCATS MIPE library collection: MMM1_PLB cell viability assay (AID 1918976). Note: nearly all actives have a fitted effect of over 35% in size. A digest of the protocol: (§1)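 Inhibition of viability over 48 h was scored by ATP content (CellTiter-Glo) in 500-cell wells. Zero and full viability were defined by media-only and DMSO-only wells.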
Assay [3] is described as follows: Quantitative High-Throughput drug screen in 47 multiple myeloma cell lines against the NCATS MIPE library collection: MOLP8_DSMZ cell viability assay (AID 1918977). Note: nearly all actives have a fitted effect of over 45% in size. The essentials: as §1
The nature of assay [4]: Quantitative High-Throughput drug screen in 47 multiple myeloma cell lines against the NCATS MIPE library collection: NCIH929_DSMZ cell viability assay (AID 1918978). Note: nearly all actives have a fitted effect of over 35% in size. A digest of the protocol: as §1
The nature of assay [5]: Quantitative High-Throughput drug screen in 47 multiple myeloma cell lines against the NCATS MIPE library collection: OCIMY1_PLB cell viability assay (AID 1918979). Note: nearly all actives have a fitted effect of over 35% in size. The essentials: as §1
A short description of assay [6]: Quantitative High-Throughput drug screen in 47 multiple myeloma cell lines against the NCATS MIPE library collection: MM1R_ATCC cell viability assay (AID 1918981). Note: nearly all actives have a fitted effect of over 35% in size. The essentials:
as §1

The nature of assay [7]: Quantitative High-Throughput drug screen in 47 multiple myeloma cell lines against the NCATS MIPE library collection: KMS28PE_JCRB cell viability assay (AID 1918983). Note: nearly all actives have a fitted effect of over 35% in size. A digest of the protocol:
as §1

Assay [8] is described as follows: Quantitative High-Throughput drug screen in 47 multiple myeloma cell lines against the NCATS MIPE library collection: KMS34_JCRB cell viability assay (AID 1918985). Note: nearly all actives have a fitted effect of over 40% in size. A digest of the protocol:
as §1

The nature of assay [9]: Quantitative High-Throughput drug screen in 47 multiple myeloma cell lines against the NCATS MIPE library collection: OCIMY7_PLB cell viability assay (AID 1918987). Note: nearly all actives have a fitted effect of over 65% in size. As to conditions: OCI-MY7 myeloma viability, CellTiter-Glo ATP, 48 h; viability (% of DMSO): at 45.8 µM (top of the series). The essentials: as §1
(ATP-based viability assays read luminescence as a measure of living cells.)

Assay [10] in a line: Quantitative High-Throughput drug screen in 47 multiple myeloma cell lines against the NCATS MIPE library collection: OCIMY5_PLB cell viability assay (AID 1918988). Note: nearly all actives have a fitted effect of over 65% in size. The essentials:
as §1

A short description of assay [11]: Quantitative High-Throughput drug screen in 47 multiple myeloma cell lines against the NCATS MIPE library collection: SKMM1_PLB cell viability assay (AID 1919863). Note: nearly all actives have a fitted effect of over 35% in size. As to conditions: SKMM1 myeloma viability, CellTiter-Glo ATP, 48 h; viability: active compounds read low. The essentials: as §1
Assay [12] in a line: Quantitative High-Throughput drug screen in 47 multiple myeloma cell lines against the NCATS MIPE library collection: U266_ATCC cell viability assay (AID 1919864). Note: nearly all actives have a fitted effect of over 35% in size. The essentials:
as §1

Assay [13] in a line: Quantitative High-Throughput drug screen in 47 multiple myeloma cell lines against the NCATS MIPE library collection: XG6_PLB cell viability assay (AID 1919865). Note: nearly all actives have a fitted effect of over 40% in size. A digest of the protocol:
as §1

Assay [14] is described as follows: Quantitative High-Throughput drug screen in 47 multiple myeloma cell lines against the NCATS MIPE library collection: KMS21BM_JCRB cell viability assay (AID 1918974). As to conditions: ATP luminescence, 48 h; viability: at 45.8 µM (top of the series). A digest of the protocol: (§2)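 Myeloma cells (500 per well) were exposed to MIPE 4.0 compounds by pin transfer and incubated 48 hours at 37C, 5% CO2. Viability was read as ATP by CellTiter-Glo luminescence, normalised to DMSO (100%) and media-only (0%) wells.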

Assay [15] in a line: Quantitative High-Throughput drug screen in 47 multiple myeloma cell lines against the NCATS MIPE library collection: MM1S_ATCC cell viability assay (AID 1918980). Note: nearly all actives have a fitted effect of over 45% in size. A digest of the protocol: as §1
A short description of assay [16]: Quantitative High-Throughput drug screen in 47 multiple myeloma cell lines against the NCATS MIPE library collection: L363_DSMZ cell viability assay (AID 1918984). Note: nearly all actives have a fitted effect of over 40% in size. To be noted: L363 myeloma viability, CellTiter-Glo ATP luminescence, 48 h; viability (% of control): at 45.8 µM (top of the series). A digest of the protocol:
as §1

Assay [17] can be described thus: Quantitative High-Throughput drug screen in 47 multiple myeloma cell lines against the NCATS MIPE library collection: KMS20_JCRB cell viability assay (AID 1918973). Note: nearly all actives have a fitted effect of over 45% in size. A digest of the protocol: as §2
A short description of assay [18]: Quantitative High-Throughput drug screen in 47 multiple myeloma cell lines against the NCATS MIPE library collection: OPM1_PLB cell viability assay (AID 1918989). Note: nearly all actives have a fitted effect of over 40% in size. A digest of the protocol:
as §1

The nature of assay [19]: Quantitative High-Throughput drug screen in 47 multiple myeloma cell lines against the NCATS MIPE library collection: XG1_PLB cell viability assay (AID 1919866). Note: nearly all actives have a fitted effect of over 35% in size. The essentials: as §1
The nature of assay [20]: Quantitative High-Throughput drug screen in 47 multiple myeloma cell lines against the NCATS MIPE library collection: LP1_DSMZ cell viability assay (AID 1918982). Note: nearly all actives have a fitted effect of over 35% in size. The essentials:
as §1

Records with an inconclusive call do not appear. Values without a mark were called inactive. Activity calls are given as the source filed them. Calls come from the whole dose curve; as a rule, active = well fitted curve in the direction sought with a large enough effect; inconclusive = small, poorly fitted or top-dose-only effect, or another doubt; inactive = no such curve, though single readings can be large; an effect the other way counts as inactive or inconclusive.
Potency is the fitted concentration of half-maximal effect.

As to `CN1CCc2c(n(Cc3ccc(C(=O)NO)cc3)c3ccccc23)C1`, the Potency in assay [1] is 14.8 µM (active); in assay [2] it was 14.8 µM (active); in [3], 18.7 µM (active); in [4], 16.6 µM (active); in [5], 18.7 µM (active); in assay [6], 18.7 µM (active). Moreover, the Potency in assay [7] was 14.8 µM (active); in [8], 16.6 µM (active); in [9], 4.18 µM (active); in assay [10] it was 16.6 µM (active); in assay [11], 5.9 µM (active); in assay [12], 26.4 µM (active). Moreover, the Potency in assay [13] was 14.8 µM (active).

As to `N#Cc1ccc(Oc2ccc3c(c2)COB3O)cc1`, the Potency in assay [14] was 3.32 µM (active); in [13], 16.6 µM (active). For the same compound, the Potency entry in [5], in assay [7] and in assay [12] was “inactive” throughout. Also, the viability – broadly, a read-out of living cells in per cent, often relative to untreated cells – in [11] was 113%.

Regarding `CC[C@]1(O)C[C@H]2CN(CCC3=c4ccccc4=N[C]3[C@@](C(=O)OC)(c3cc4c(cc3OC)N(C)[C@H]3[C@@](O)(C(N)=O)[C@H](O)[C@]5(CC)C=CCN6CC[C@]43[C@@H]65)C2)C1`, the Potency is 0.0662 µM (active) in assay [1]; 0.132 µM (active) in assay [2]; 0.148 µM (active) in assay [3]; 0.166 µM (active) in assay [4]; 0.662 µM (active) in [5]; 0.235 µM (active) in assay [15]. Besides, the Potency in [6] was 0.0662 µM (active); in assay [7], 0.0023 µM (active); in [16] it was 0.132 µM (active); in assay [8], 0.0053 µM (active); in [9] it was 0.0662 µM (active); in assay [11], 0.0148 µM (active). Also, the Potency in [12] is 0.0935 µM (active). The Potency entry in [13] was “inactive”.

Consider `C=CC[N+]1([C@H]2C[C@H]3[C@@H]4CC[C@H]5C[C@H](O)[C@@H](N6CCOCC6)C[C@]5(C)[C@@H]4CC[C@]3(C)[C@H]2OC(C)=O)CCCC1`, for which the Potency entry in assay [17], in assay [5], in assay [6], in [18] and in assay [13] was “inactive” in each case. Besides, the Potency in [15] was 18.7 µM (active).

In the case of `C[C@@H](N)c1ccc(C(=O)Nc2ccnc3[nH]ccc23)cc1`, the Potency was 18.7 µM (active) in [17]; 16.6 µM (active) in assay [3]; 18.7 µM (active) in assay [15]; 20.9 µM (active) in assay [16]; 20.9 µM (active) in [8]; 14.8 µM (active) in assay [9]. Besides, the figures for the Potency in [10], in assay [13] and in assay [19] were 23.5 µM (active), 20.9 µM (active) and 20.9 µM (active), respectively.

Turning to `O=C(O)C1=CO[C@@H](O[C@@H]2O[C@H](CO)[C@H](O)[C@H](O)[C@H]2O)[C@@H]2C(CO)=CC[C@H]12`, the Potency entry in assay [17], in assay [3], in assay [5], in assay [6], in [20] and in [7] was “inactive” throughout. Further, the Potency result in [16], in [9], in assay [18], in assay [13] and in assay [19] was “inactive” in each case. The Potency in assay [15] is 16.6 µM (active). In addition, the viability in assay [11] was 118%.

Turning to `CCNC(=O)c1noc(-c2cc(C(C)C)c(O)cc2O)c1-c1ccc(CN2CCOCC2)cc1`, the Potency in assay [17] is 0.0209 µM (active); in assay [15] it was 0.0332 µM (active); in assay [9], 0.0469 µM (active); in assay [18], 0.0833 µM (active); in [12], 0.0332 µM (active); in assay [13] it was 0.132 µM (active). Besides, the Potency in assay [19] was 0.0743 µM (active).

Consider `CC[C@H](C)n1cc(C)c2c(C(=O)NCc3c(C)cc(C)[nH]c3=O)cc(-c3ccc(N4CCNCC4)nc3)cc21`, for which the Potency in assay [17] is 18.7 µM (active); in assay [5], 26.4 µM (active); in [15], 0.935 µM (active); in [20], 23.5 µM (active); in assay [9], 23.5 µM (active); in assay [10], 23.5 µM (active). Besides, the Potency was 20.9 µM (active) in assay [11], 16.6 µM (active) in assay [12], 16.6 µM (active) in [13] and 9.35 µM (active) in assay [19]. The Potency entry in [16] was “inactive”.

Consider `CCC(=O)OCC(=O)[C@@]1(OC(=O)CC)[C@@H](C)C[C@@H]2[C@H]3CCC4=CC(=O)C=C[C@]4(C)[C@@]3(F)[C@@H](O)C[C@@]21C`, for which the Potency in [14] is 2.64 µM (active); in assay [16], 1.05 µM (active); in [18], 14.8 µM (active); in [13], 11.8 µM (active). Besides, the Potency entry in [5] and in assay [12] was “inactive” in each case. In addition, the viability in assay [11] was 97.1%.

With `O=C(Nc1cccc2c(=O)cc(-c3nn[nH]n3)oc12)c1ccc(OCCCCc2ccccc2)cc1`, the Potency is 14.8 µM (active) in assay [17]; 23.5 µM (active) in assay [15]; 26.4 µM (active) in assay [6]; 26.4 µM (active) in assay [13]; 26.4 µM (active) in [19]. Moreover, the Potency entry in [3] was “inactive”.

Regarding `CCC[C@H](Nc1nc(-c2ccc(NC(=O)NCC)c(OC)c2)ncc1C)c1cccnc1`, the Potency in assay [1] is 0.0209 µM (active); in assay [2], 0.0209 µM (active); in assay [3], 0.0662 µM (active); in assay [4] it was 0.0074 µM (active); in assay [15] it was 0.0209 µM (active); in assay [6], 0.0187 µM (active). Further, the Potency in assay [20] is 0.0187 µM (active); in [7], 0.0148 µM (active); in assay [8], 0.0059 µM (active); in assay [10], 0.0166 µM (active); in assay [11], 0.003 µM (active).

`CC[C@H](C=C[C@@H](C)[C@H]1CC[C@H]2[C@@H]3CC=C4C[C@@H](O)CC[C@]4(C)[C@@H]3CC[C@]12C)C(C)C`: the Potency entry in [17], in assay [4], in assay [5], in assay [15], in assay [6] and in assay [16] was “inactive” in each case. For the same compound, the Potency result in [8], in assay [18] and in assay [12] was “inactive” throughout. The viability in assay [11] was 119%. Also, in assay [13], the Potency was 1.02 µM (active).

In the case of `COc1cc2c(cc1OC)[C@@H]1Cc3ccc(OC)c(OC)c3CN1CC2`, the Potency was 4.69 µM (active) in assay [1]; 16.6 µM (active) in assay [2]; 7.43 µM (active) in assay [3]; 2.96 µM (active) in assay [15]; 20.9 µM (active) in assay [7]; 5.9 µM (active) in [10]. The Potency in assay [12] was 11.8 µM (active). In addition, the Potency entry in [4], in assay [5], in assay [13] and in [19] was “inactive” each time.

In the case of `Cn1cnc(-c2cc3nccc(Oc4ccc(NC(=S)NC(=O)Cc5ccccc5)cc4F)c3s2)c1`, the Potency is 13.2 µM (active) in assay [17], 16.6 µM (active) in assay [20] and 18.7 µM (active) in [18]. For the same compound, the Potency result in assay [3] and in [5] was “inactive” each time.

Turning to `O=C(Nc1cccc(C(F)(F)F)c1)Nc1cc(S(=O)(=O)NC2CC2)ccc1-c1ccsc1`, the Potency in [1] was 16.6 µM (active); in assay [2], 18.7 µM (active); in assay [3], 4.18 µM (active); in assay [4], 23.5 µM (active); in assay [15], 20.9 µM (active); in assay [6], 20.9 µM (active). Further, the results for the Potency in assay [9], in assay [18] and in assay [13] were 18.7 µM (active), 26.4 µM (active) and 23.5 µM (active), respectively. For the same compound, the Potency entry in [5] is “inactive”.
